Measurements taken from PubChem BioAssay.
Calls of active or inactive are those of the source.

How the values were obtained:
[1] = test system: Plasmodium falciparum Sir2 (PF13_0152, Sir2A); test: pfSir2 binders on small-molecule microarrays, primary screen, biochemical, small-molecule microarray, 635 nm fluorescence (AID 1098); conditions: small-molecule microarray binding, fluorescence 635 nm; higher = more signal;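 note: score merges spot fluorescence intensity with its signal-to-noise ratio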
[2] = small-molecule microarray binders of probe aDKK1, primary screen, biochemical, biotinylated probe, 635/667 nm fluorescence (AID 1099); conditions: higher = more signal;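 note: score merges 667nm spot fluorescence with signal to noise across triplicate slides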
[3] = small-molecule microarray binders of probe aCHRDL2, primary screen, biochemical, biotinylated probe, 635/667 nm fluorescence (AID 1100); conditions: higher = more signal
[4] = splicing luciferase reporter signal modulators, primary screen, spliceosome inhibition project, cell-based, HEK293, splice +/- reporter (AID 1101); conditions: luminescence, 24 h, higher = more signal, called active from +8 up or from −8 down;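 note: HEK293 cells carrying a splicing-competent luciferase reporter gene; test concentration not given here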
[5] = target: Fibroblast growth factor 10 (Homo sapiens) (UniProt O15520); test: FGF10 binders on small-molecule microarrays, primary screen, biochemical, small-molecule microarray, 635 nm fluorescence (AID 1102); conditions: FGF10 binding, fluorescence 635 nm, higher = more signal
Chain of Fibroblast growth factor 10 (Homo sapiens) (O15520 whole entry, looked up): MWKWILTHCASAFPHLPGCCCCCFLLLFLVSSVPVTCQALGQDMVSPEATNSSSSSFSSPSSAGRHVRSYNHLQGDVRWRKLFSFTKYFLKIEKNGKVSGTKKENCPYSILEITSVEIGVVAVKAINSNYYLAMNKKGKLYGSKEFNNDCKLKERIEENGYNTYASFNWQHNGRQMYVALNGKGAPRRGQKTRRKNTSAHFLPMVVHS

[6] = test system: glycogen synthase kinase-3 (GSK3A per assay name; protocol says GSK3B); test: GSK3 binders on small-molecule microarrays, primary screen, biochemical, small-molecule microarray, 635 nm fluorescence, GSK3A (AID 1103); conditions: small-molecule microarray binding, fluorescence 635 nm; higher = more signal; note: the record names both GSK3A and GSK3B
[7] = target: Epidermal growth factor receptor (Homo sapiens) (UniProt P00533); test: EGFR binders on small-molecule microarrays, primary screen, biochemical, small-molecule microarray, 635 nm fluorescence (AID 1104); conditions: EGFR binding, higher = more signal;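 note: score merges 667 nm emission intensity with spot signal to noise over triplicate slides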
Chain of Epidermal growth factor receptor (Homo sapiens) (P00533 whole entry, looked up): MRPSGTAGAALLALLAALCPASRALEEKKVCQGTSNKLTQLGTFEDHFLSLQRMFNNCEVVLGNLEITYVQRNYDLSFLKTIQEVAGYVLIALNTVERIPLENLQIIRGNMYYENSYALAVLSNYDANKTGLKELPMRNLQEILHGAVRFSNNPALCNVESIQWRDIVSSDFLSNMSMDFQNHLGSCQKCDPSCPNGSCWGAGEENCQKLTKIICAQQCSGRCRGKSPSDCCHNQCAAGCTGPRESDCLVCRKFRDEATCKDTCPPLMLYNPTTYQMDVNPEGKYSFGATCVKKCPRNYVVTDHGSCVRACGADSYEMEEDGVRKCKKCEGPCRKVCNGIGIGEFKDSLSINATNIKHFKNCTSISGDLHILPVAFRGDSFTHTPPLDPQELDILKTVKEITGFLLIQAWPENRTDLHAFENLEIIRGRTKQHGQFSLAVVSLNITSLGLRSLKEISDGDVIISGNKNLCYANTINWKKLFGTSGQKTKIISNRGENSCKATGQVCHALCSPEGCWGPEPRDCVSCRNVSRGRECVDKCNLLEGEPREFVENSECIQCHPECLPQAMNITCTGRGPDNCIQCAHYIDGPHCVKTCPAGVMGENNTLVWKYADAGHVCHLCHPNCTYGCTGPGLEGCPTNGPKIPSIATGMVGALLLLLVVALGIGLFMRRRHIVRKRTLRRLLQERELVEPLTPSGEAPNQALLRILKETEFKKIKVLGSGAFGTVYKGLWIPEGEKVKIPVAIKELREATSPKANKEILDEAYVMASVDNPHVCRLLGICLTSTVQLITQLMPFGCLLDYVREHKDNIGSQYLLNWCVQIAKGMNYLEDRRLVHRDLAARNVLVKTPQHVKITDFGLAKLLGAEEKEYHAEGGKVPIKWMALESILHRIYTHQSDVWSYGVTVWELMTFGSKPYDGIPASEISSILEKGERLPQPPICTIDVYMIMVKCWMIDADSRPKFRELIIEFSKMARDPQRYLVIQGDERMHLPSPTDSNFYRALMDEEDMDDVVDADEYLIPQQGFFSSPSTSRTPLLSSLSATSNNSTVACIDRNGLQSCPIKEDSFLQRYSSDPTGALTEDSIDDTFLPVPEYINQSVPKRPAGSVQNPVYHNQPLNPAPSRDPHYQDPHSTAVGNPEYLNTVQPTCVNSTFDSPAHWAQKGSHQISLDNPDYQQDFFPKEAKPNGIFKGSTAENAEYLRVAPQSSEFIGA

[8] = target: Follistatin-related protein 3 (Homo sapiens) (UniProt O95633); test: FSTL3 binders on small-molecule microarrays, primary screen, biochemical, small-molecule microarray, 635 nm fluorescence (AID 1105); conditions: FSTL3 binding, higher = more signal;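 note: score merges emission near 667 nm and signal to noise per printed spot across three slides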
Chain of Follistatin-related protein 3 (Homo sapiens) (O95633 whole entry, looked up): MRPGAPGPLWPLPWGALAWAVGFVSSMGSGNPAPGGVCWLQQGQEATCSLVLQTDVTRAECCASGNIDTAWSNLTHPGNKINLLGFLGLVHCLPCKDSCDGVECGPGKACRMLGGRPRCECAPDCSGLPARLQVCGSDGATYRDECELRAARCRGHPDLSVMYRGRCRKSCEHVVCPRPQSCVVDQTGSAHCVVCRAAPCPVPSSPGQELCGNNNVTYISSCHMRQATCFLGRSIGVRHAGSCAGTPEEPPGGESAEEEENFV

[9] = target: Dickkopf-related protein 1 (Homo sapiens) (UniProt O94907); test: DKK1 binders on small-molecule microarrays, primary screen, biochemical, small-molecule microarray, 635 nm fluorescence scan (AID 1106); conditions: DKK1 binding, higher = more signal;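 note: score merges emission near 667 nm with signal to noise over three replicate slides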
Chain of Dickkopf-related protein 1 (Homo sapiens) (O94907 whole entry, looked up): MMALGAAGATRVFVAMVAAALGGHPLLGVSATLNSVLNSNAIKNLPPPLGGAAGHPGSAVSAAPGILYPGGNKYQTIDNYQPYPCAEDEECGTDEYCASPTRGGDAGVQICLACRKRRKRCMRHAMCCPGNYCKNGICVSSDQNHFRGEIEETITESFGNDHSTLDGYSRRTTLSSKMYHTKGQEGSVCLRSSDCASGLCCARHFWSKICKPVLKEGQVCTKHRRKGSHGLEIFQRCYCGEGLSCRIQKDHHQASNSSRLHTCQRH

[10] = test system: Inhibin beta A chain (activin A); test: INHBA (activin A) binders on microarrays, primary screen, biochemical, small-molecule microarray, 635 nm fluorescence scan (AID 1107); conditions: small-molecule microarray binding, higher = more signal;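 note: mouse activin A protein probed at 4.33 µg/mL on printed slides; score merges bound-protein fluorescence near 667 nm with spot signal-to-noise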
[11] = test system: Human papillomavirus type 1a protein E7 (residues 44-93); test: HPV1a E7 fragment binders on microarrays, primary screen, biochemical, small-molecule microarray, residues 44-93, 635 nm fluorescence (AID 1108); conditions: small-molecule microarray binding, fluorescence 635 nm; higher = more signal;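 note: E7 fragment applied at 1 µg/mL in TBST for 1 h at 4 C; score combines spot fluorescence with its signal to noise ratio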
[12] = modulators of HCV replicon luciferase signal, primary screen, HCV replication inhibitor project, Huh7 cells, luciferase reporter (AID 1109); conditions: 48 h, higher = more signal;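 note: huh7 hepatoma cells harbouring a luciferase neomycin HCV replicon reporter; luciferase luminescence as measure of HCV replicon replication; test concentration not given here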
[13] = target: Left-right determination factor 2 (Homo sapiens) (UniProt O00292); test: LEFTY2 binders on small-molecule microarrays, primary screen, biochemical, small-molecule microarray, 635 nm fluorescence scan (AID 1110); conditions: LEFTY2 binding, higher = more signal
Chain of Left-right determination factor 2 (Homo sapiens) (O00292 whole entry, looked up): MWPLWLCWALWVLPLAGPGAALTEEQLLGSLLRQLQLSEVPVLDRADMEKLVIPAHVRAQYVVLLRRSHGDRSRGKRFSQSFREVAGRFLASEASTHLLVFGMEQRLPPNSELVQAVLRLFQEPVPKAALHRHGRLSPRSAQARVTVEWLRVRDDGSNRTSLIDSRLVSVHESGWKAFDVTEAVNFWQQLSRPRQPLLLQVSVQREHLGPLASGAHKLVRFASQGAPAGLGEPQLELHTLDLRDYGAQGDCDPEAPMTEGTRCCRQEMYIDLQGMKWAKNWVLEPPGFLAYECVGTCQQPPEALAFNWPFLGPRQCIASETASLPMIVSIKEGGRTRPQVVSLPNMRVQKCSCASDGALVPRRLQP

[14] = target: Calmodulin-1 (Homo sapiens) (UniProt P0DP23); test: CALM1 binders on microarrays, EGTA buffer, profiling panel, biochemical, small-molecule microarray, Cy5-labelled CALM1 (AID 1111); conditions: Cy5-CALM1 binding fluorescence, higher = more signal;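 note: labelled calmodulin applied in Tris saline Tween buffer holding calcium plus EGTA and DTT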
[15] = target: Calmodulin-1 (Homo sapiens) (UniProt P0DP23); test: calcium-bound CALM1 binders on microarrays, profiling panel, artefact control for SMM control-protein annotation, biochemical, small-molecule microarray, Cy5-labelled CALM1, plus calcium (AID 1112); conditions: Cy5-CALM1 binding fluorescence, higher = more signal;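 note: score merges spot fluorescence with signal to noise from triplicate slides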
[16] = small-molecule microarray binders of probe aWnt5a, primary screen, biochemical, biotinylated probe, 635/667 nm fluorescence (AID 1113); conditions: higher = more signal;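 note: score merges 667 nm fluorescence intensity with signal-to-noise per printed feature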
[17] = small-molecule microarray binders of probe aShh, primary screen, biochemical, biotinylated probe, 635/667 nm fluorescence (AID 1114); conditions: higher = more signal;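 note: probe is biotin-labelled aShh protein from a stem cell growth factor screen; measures binding of labelled protein to compounds printed on the slide; score merges feature fluorescence at 667 nm with signal-to-noise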
[18] = small-molecule microarray binders of probe aNog, primary screen, biochemical, biotinylated probe, 635/667 nm fluorescence (AID 1115); conditions: higher = more signal;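 note: probe is biotinylated aNog protein used at 0.15 µg/mL for 1 h at 4 C; z-score combines 667 nm fluorescence of each spot with its signal to noise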
[19] = target: Torsin-1A-interacting protein 1 (Homo sapiens) (UniProt Q5JTV8); test: LAP1 binders from COS7 cell lysate, primary screen, small-molecule microarray, 635/667 nm fluorescence (AID 1116); conditions: COS7-hLAP1 lysate binding, 635 nm fluorescence, higher = more signal
Chain of Torsin-1A-interacting protein 1 (Homo sapiens) (Q5JTV8 whole entry, looked up): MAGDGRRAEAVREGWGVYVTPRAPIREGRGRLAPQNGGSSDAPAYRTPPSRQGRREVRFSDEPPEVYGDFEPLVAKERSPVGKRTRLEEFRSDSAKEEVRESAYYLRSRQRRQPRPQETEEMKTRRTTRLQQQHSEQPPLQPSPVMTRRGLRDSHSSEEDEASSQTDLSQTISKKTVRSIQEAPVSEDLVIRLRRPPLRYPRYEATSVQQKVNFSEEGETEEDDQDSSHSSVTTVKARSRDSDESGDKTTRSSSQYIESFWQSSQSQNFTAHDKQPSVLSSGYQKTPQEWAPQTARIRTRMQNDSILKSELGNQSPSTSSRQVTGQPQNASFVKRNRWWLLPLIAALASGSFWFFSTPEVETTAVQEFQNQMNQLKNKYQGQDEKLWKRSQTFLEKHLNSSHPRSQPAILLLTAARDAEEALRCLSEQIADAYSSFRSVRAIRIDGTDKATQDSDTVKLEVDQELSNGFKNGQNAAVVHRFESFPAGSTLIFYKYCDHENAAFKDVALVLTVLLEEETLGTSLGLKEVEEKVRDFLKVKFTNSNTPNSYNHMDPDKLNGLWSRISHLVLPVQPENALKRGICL

[20] = target: Alpha-bungarotoxin (Bungarus multicinctus) (UniProt P60615); test: alpha-bungarotoxin binders on microarray, profiling panel, artefact control for SMM control protein annotation, biochemical, small-molecule microarray, Alexa647 label, 635/667 nm fluorescence (AID 1117); conditions: alpha-BTX-A647 binding fluorescence, higher = more signal
Chain of Alpha-bungarotoxin (Bungarus multicinctus) (P60615 whole entry, looked up): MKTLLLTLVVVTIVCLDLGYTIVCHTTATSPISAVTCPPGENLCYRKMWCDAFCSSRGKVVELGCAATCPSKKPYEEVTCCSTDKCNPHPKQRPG

Structure (SMILES)	composite z-score [1]	composite z-score [2]	composite z-score [3]	z-score [4]	composite z-score [5]	composite z-score [6]	composite z-score [7]	composite z-score [8]	composite z-score [9]	composite z-score [10]	composite z-score [11]	z-score [12]	composite z-score [13]	composite z-score [14]	composite z-score [15]	composite z-score [16]	composite z-score [17]	composite z-score [18]	composite z-score [19]	composite z-score [20]
CC1CC/C=C\[C@H]2OC34C=CCN(Cn5nnc6ccccc65)C(=O)[C@H]3N(CCCCCCO)C(=O)[C@@H]4C2C(=O)O1 (stereo not given in full)	0.765	-0.252	0.794	0.468 (inactive)	-0.835	-0.759	-0.951	-1.23	-1.36	-0.306	-0.0257	0.0151	-1.7	0.259	0.659	-0.232	-0.0709	0.0021	0.145	-0.551
NC(=O)NCC#Cc1ccc2c(c1)[C@]1(C(=O)N2)[C@H](c2ccc(OCCO)cc2)N2[C@H](c3ccccc3)[C@H](c3ccccc3)OC(=O)[C@H]2[C@@H]1C(=O)O	1.05	0.151	0.654	-0.708 (inactive)	-0.808	-1.84	-0.716	-0.567	-0.57	0.993	-0.979	-0.591	-0.644	0.024	0.991	-0.122	-0.102	0.281	0.561	2.44
N#Cc1ccc(NN2C(C(O)C3CC=CCC3)C=CC3C(=O)N(c4ccccc4)C(=O)C32)cc1 (stereo not given)	0.602	0.417	0.728	1.6 (inactive)	1.09	0.79	1.44	1.38	-0.141	1.25	1.48	-0.137	0.0779	0.0301	-0.753	-0.13	0.0639	0.313	0.102	1.17
C=CCNC(=O)[C@H]1[C@@H]2C(=O)O[C@@H](c3ccccc3)[C@@H](c3ccccc3)N2[C@@H](c2ccccc2OCCO)[C@]12C(=O)N(C(=O)OCCOC)c1ccc(C#Cc3ccc(OC)cc3)cc12	0.801	0.256	0.581	0.522 (inactive)	0.654	1.06	0.301	0.0527	-0.163	0.032	1.39	-2.79	0.342	1.39	0.37	-0.152	-0.0011	0.254	0.143	1.3
CC(C)NC(=O)[C@@H]1c2ccccc2C(=O)N(Cc2ccccc2C(F)(F)F)[C@H]1c1ccc(CO)cc1	1.68	1.35	0.218	0.438 (inactive)	0.697	-0.295	-0.08	0.147	-0.393	-0.349	0.464	-0.692	-1.27	-0.588	-0.721	0.4	0.0649	-1.04	0.0048	-0.198
C=CCOC(=O)[C@@H]1[C@H]2C(=O)O[C@H](c3ccccc3)[C@H](c3ccccc3)N2[C@H](c2ccc(OCCOC(=O)[C@H]3C[C@H]4C(=O)N[C@@H](CCCCN(C)C)C(=O)N4[C@H]3c3ccc(O)cc3)cc2)[C@@]12C(=O)Nc1ccc(I)cc12	1.52	0.0904	-0.13	0.676 (inactive)	0.88	1.33	0.989	1.42	1.15	0.291	1.06	-3.31	1.17	-0.842	-0.972	0.0317	-0.0578	0.219	1.31	1.51
